Among the data in PubChem BioAssay (NCATS) are Potency and activity change, negative = inhibition values, retold here.

Assay [1] addresses Aldehyde dehydrogenase, mitochondrial (Homo sapiens) (UniProt P05091). The experiment in a line: qHTS for Inhibitors of the Aldehyde Dehydrogenase Family (ALDH2) Primary screen (AID 2061308).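 Also: plate controls were vehicle for no effect and reference inhibitor for full effect; nearly all actives have a fitted effect of over 55% in size.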 The following applies: ALDH2 enzyme inhibition qHTS, 1536-well; series mostly up to 56 µM. On the technique in general: qHTS replaces the single test concentration by a dilution series.
For assay [2], the target named is Retinaldehyde dehydrogenase 3 (Homo sapiens) (UniProt P47895). The experiment in a line: qHTS for Inhibitors of the Aldehyde Dehydrogenase Family (ALDH1A3) Primary screen (AID 2061315).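 Also: plate controls were DMSO vehicle for no effect and reference inhibitor for full effect.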 The following applies: ALDH inhibition qHTS; series mostly up to 56 µM.

Results filed as inconclusive are left out. Unmarked numbers belong to inactive results. Active and inactive are the calls of the source. Calls follow the shape of the dose curve; as a rule, active = well fitted curve in the direction sought with a large enough effect; inconclusive = small, poorly fitted or top-dose-only effect, or another doubt; inactive = no such curve, though single readings can be large; an effect the other way counts as inactive or inconclusive.

With `Cc1cccc([S+](=O)([O-])NC2CCN(C#N)CC2)c1`, the Potency result in assay [1] and in assay [2] was “inactive” each time.
Consider `O=[S+]([O-])(c1ccc2nsnc2c1)N1CCN([S+](=O)([O-])c2c(F)cccc2F)CC1`, for which the Potency entry in assay [1] and in assay [2] was “inactive” throughout.
Regarding `NC(=O)C1CCN(c2ncc(-c3cccc(F)c3)s2)CC1`, the Potency entry in assay [1] and in assay [2] was “inactive” throughout.
As to `N#Cc1ncc(C(=O)OCC(=O)NC2C3CC4CC(C3)CC2C4)cn1` (stereo not drawn), the Potency entry in assay [1] and in assay [2] was “inactive” throughout.
In the case of `CCC(=O)NC(C)c1cc(Cl)c2cccnc2c1O` (stereo not drawn), the Potency entry in assay [1] and in assay [2] was “inactive” each time.
For `O=S(=O)(c1cccc(F)c1)N1CCN(S(=O)(=O)c2ccc3c(c2)OCCO3)CC1`, the Potency result in assay [1] and in assay [2] was “inactive” each time.
For the molecule `CN(c1ccc(NC(=O)Nc2ccccc2)cc1)S(=O)(=O)c1cnn(-c2ccc(F)cc2)c1`, the Potency result in assay [1] and in assay [2] was “inactive” in each case.
Take `COC1CC(O[C@H]2CC[C@@]3(C)C(=CC[C@]4(O)C3[C@H](OC(C)=O)[C@@H](OC(=O)c3ccccc3)[C@]3(C)[C@@H](C(C)=O)CC[C@@]34O)C2)OC(C)C1OC1CC(OC)C(OC2CC(OC)C(OC3OC(C)C(OC4OC(CO)C(O)C(O)C4O)C(OC)C3O)C(C)O2)C(C)O1` (stereo partly drawn): the activity change, negative = inhibition was 8.46% [at 11.2 µM] in assay [1] and 2.23% [at 11.2 µM] in assay [2].
`O=C1CCc2cc(S(=O)(=O)NCc3ccccc3)ccc2N1`: the Potency result in assay [1] and in assay [2] was “inactive” throughout.
`Cc1noc(C)c1-c1ccc(Nc2nc(-c3ccncc3)nc3ccccc23)cc1F`: the Potency entry in assay [1] and in assay [2] was “inactive” throughout.
Take `C#CCOc1ccc(-c2nnc3n2N=C(c2ccc(OC)c(OCC(C)=O)c2)CS3)cc1`: the Potency result in assay [1] and in assay [2] was “inactive” throughout.
`Cc1cc(C)nc(NC(=S)N2CCN(c3cc(C#N)cc(C#N)c3)CC2)c1`: the Potency result in assay [1] and in assay [2] was “inactive” in each case.
On to `COc1cccc(C(=O)NCCc2nc3ccccc3n2CCOc2ccc(C)cc2)c1`, for which the Potency result in assay [1] and in assay [2] was “inactive” throughout.
Take `CC(=O)Nc1sc2c(c1-c1ccc3c(c1)OCO3)CCNC2`: the Potency entry in assay [1] and in assay [2] was “inactive” each time.
As for `Cc1ccc(-c2nnc(NC(=O)Nc3ccc4ccccc4c3)s2)cc1`, the Potency result in assay [1] and in assay [2] was “inactive” throughout.
As to `CCN(CC)CCCC(C)n1c(-c2ccccc2)nc2c(NCCO)nc(C)nc21` (stereo not drawn), the Potency entry in assay [1] and in assay [2] was “inactive” in each case.
In the case of `CCCc1cc(C)n(C)c(=O)c1CN(C)C(=O)c1cc(-c2ccc(N3CCN(C(C)C)CC3)nc2)cc2c1cnn2C(C)C`, the Potency result in assay [1] and in assay [2] was “inactive” in each case.
Regarding `COc1cc2nc(N3CCN(C)CC3)nc(NCCN(C)C)c2cc1OC`, the Potency entry in assay [1] and in assay [2] was “inactive” throughout.
In the case of `COc1cccc(CNc2ccc(S(=O)(=O)Nc3ccccc3)cc2)c1O`, the Potency entry in assay [1] and in assay [2] was “inactive” each time.
